These results are taken from PubChem BioAssay (NCATS).

Records with an inconclusive call do not appear. Activity calls are given as the source filed them. Unless noted, calls follow the shape of the dose curve; as a rule, active = well fitted curve in the direction sought with a large enough effect; inconclusive = small, poorly fitted or top-dose-only effect, or another doubt; inactive = no such curve, though single readings can be large; an effect the other way counts as inactive or inconclusive.

For assay [1], the target named is Lysosomal acid glucosylceramidase (Homo sapiens) (UniProt P04062). Briefly: Glucocerebrosidase-p2 (AID 348; in the data active = potency below about 10 µM; also: potency is read from the fitted curve at half-maximal effect). As to conditions: purified GBA, blue fluorogenic substrate, 40 min. Summed up:
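Compounds titrated from 0.6 nM upwards against 0.2 nM enzyme in pH 5.9 citric acid/KH2PO4, taurocholate, tween-20; blue fluorogenic substrate 80 uM, 40 min room temperature, stopped and read Ex 365/Em 440 for AC50.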

Assay [2] can be described thus: AP1 Signaling Pathway (AID 357; active = well fitted curve in either direction with a large enough effect, not every such curve was filed as active;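 also: ME-180 reporter cells stimulated with EGF at its EC50 level; % is scaled to controls: 0 for no effect and ±100 for the full control effect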). As to conditions: ME-180 AP-1-bla reporter, EGF-induced, beta-lactamase ratio, 5 h; at 7.69 µM (top of the series) unless noted. An outline of the steps:
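AP-1-bla ME-180 cells, Opti-MEM + 0.5% dialyzed FBS, plated overnight 37 °C. Cpd titration + EC50 EGF, 5 h 37 °C. CCF4 2.5 h RT; ex 405, em 460/530 ratio → %activity, AC50.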

Assay [3] deals with Glucocorticoid receptor (Homo sapiens) (UniProt P04150). In words: GR-GFP Redistribution (AID 450;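 active = compounds whose dose series gives a full or clear partial fitted curve of increased nuclear translocation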; also: potency is read from the fitted curve at half-maximal effect). The conditions noted are these: U2OS GR-GFP nuclear translocation, laser cytometry, 2 h.
Glucocorticoid receptor (Homo sapiens), sequence (P04150 whole entry, looked up, the tested form may be a part): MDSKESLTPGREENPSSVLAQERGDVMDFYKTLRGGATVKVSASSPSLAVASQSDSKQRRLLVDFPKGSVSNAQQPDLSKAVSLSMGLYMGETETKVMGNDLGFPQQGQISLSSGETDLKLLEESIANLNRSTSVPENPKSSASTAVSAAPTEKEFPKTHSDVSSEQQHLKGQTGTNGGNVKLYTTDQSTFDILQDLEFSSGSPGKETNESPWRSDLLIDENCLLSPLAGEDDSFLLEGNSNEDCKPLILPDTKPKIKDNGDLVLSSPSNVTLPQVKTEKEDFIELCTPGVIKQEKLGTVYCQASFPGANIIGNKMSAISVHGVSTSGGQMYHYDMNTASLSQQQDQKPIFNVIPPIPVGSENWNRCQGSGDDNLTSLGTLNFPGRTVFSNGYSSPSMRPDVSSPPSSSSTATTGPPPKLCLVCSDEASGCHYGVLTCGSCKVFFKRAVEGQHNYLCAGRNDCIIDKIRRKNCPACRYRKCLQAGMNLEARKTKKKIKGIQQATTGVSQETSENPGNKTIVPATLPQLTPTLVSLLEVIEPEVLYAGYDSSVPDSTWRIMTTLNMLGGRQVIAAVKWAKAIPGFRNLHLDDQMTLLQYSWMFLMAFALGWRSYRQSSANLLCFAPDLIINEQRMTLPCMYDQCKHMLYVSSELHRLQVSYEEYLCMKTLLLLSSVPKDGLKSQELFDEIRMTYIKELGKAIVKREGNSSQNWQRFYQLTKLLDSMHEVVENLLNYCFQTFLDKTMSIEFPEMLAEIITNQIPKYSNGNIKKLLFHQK
For assay [4] the target is unchanged. Briefly: GR-EFC Redistribution (AID 451; calls by dose curve; also: potency is read from the fitted curve at half-maximal effect). As to conditions: CHO-K1 GR-EFC translocation, beta-gal luminescence, 2 h. An outline of the steps: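 CHO-K1 cells stably expressing nuclear-localized β-gal enzyme acceptor and GR fused C-terminally to the enzyme donor fragment; ligand-driven nuclear translocation restores β-gal by complementation. Compounds titrated up to 46 uM final, 2 h at 37 °C; luminescence read.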

Assay [5] deals with 3',5'-cyclic-AMP phosphodiesterase 4B (Homo sapiens) (UniProt Q07343). Briefly: qHTS Assay for Inhibitors of PDE-IV (AID 607; active = well fitted activation curve with a large enough effect in the main read-out, with a control signal flat, not every such curve was filed as active; also: % of control where 0% means no effect). As to conditions: HEK293 ACTOne CNG channel cells, membrane potential fluorescence; series mostly up to 22.9 µM. An outline of the steps:
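ACTOne HEK293 cells carry a modified cAMP-gated CNG channel and express endogenous PDE4; plated 1000 cells/well, compounds up to 22.9 uM final. Membrane-potential dye fluorescence (ex 535/em 590) was read; parental cells received 10 uM forskolin + 100 uM RO 20-1724.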

The target in assay [6] is Dual specificity protein kinase CLK4 (Homo sapiens) (UniProt Q9HAZ1). In words: qHTS Assay for Inhibitors of CDC-like Kinase 4 (Kinase-Glo Assay) (AID 1770). Also: % is scaled to controls: 0 for no effect and ±100 for the full control effect; nearly all actives have a fitted effect of over 65% in size. As to conditions: recombinant Clk4, Kinase-Glo ATP depletion luminescence; series mostly up to 66.7 µM. Summed up:
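Recombinant human Clk4 (25 nM) phosphorylated RS repeat peptide (100 uM) with 1 uM ATP in Tris pH 7.5/MgCl2/EGTA/DTT/Triton buffer for 4.5 h at room temperature. Residual ATP was quantified by Kinase-Glo luciferase luminescence.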
Background: qHTS replaces the single test concentration by a dilution series.

Assay [7] has the same target. Briefly: qHTS Assay for Inhibitors of CDC-like Kinase 4 (ADP-FP Assay) (AID 1795). Also: % is scaled to controls: 0 for no effect and ±100 for the full control effect; nearly all actives have a fitted effect of over 60% in size. The conditions noted are these: Transcreener ADP fluorescence polarization; series mostly up to 50 µM. Summed up:
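Recombinant human Clk4 (6.25 nM) phosphorylated RS repeat peptide (100 uM) with 1 uM ATP in Tris pH 7.5/MgCl2/EGTA/DTT/Triton buffer for one hour. ADP was quantified by Transcreener competitive fluorescence polarization against an ADP calibration curve.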

Assay [8] deals with Ubiquitin carboxyl-terminal hydrolase 1 (Homo sapiens) (UniProt O94782). Briefly: Inhibitors of USP1/UAF1: Pilot qHTS (AID 504865).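 Also: rhodamine fluorescence freed from ubiquitin-rhodamine substrate followed over time; top concentration of the series differs between compounds; % is scaled to controls: 0 for no effect and ±100 for the full control effect; nearly all actives have a fitted effect of over 35% in size.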 The conditions noted are these: purified USP1/UAF1, Ub-rhodamine cleavage fluorescence; series mostly up to 54.9 µM. Summed up:
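USP1/UAF1 complex (1nM) preincubated with compound 15 min at room temperature, then Ub-Rho substrate (150nM final) added. Fluorescence read kinetically at 480/540 nm, 6 reads every 60 seconds. Buffer: 50mM HEPES pH 7.8, 0.5mM EDTA, 0.1 mg/ml BSA, 1mM TCEP, 0.01% Tween-20.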

Assay [9] is described as follows: Counterscreen qHTS for small molecule stabilizers of the endoplasmic reticulum resident proteome: GLuc-NoTag assay (AID 1508627).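 Also: SH-SY5Y cells given compound then 100 nM thapsigargin to empty ER calcium; 0% = thapsigargin alone and -100% = DMSO vehicle control.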 As to conditions: Gaussia luciferase NoTag secretion counterscreen, luminescence, thapsigargin 100 nM for final 4 h; series mostly up to 76.4 µM. Summed up:
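SH-SY5Y cells stably expressing constitutively secreted GLuc (no SERCaMP tag) were pre-incubated 5 h, treated with compound for 19 h, then 100 nM thapsigargin for 4 h at 37C; medium GLuc read by coelenterazine luminescence.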
Background: The purpose of a counterscreen is to sort out artefacts and off-target activity.

Assay [10] in a line: Confirmatory qHTS for small molecule stabilizers of the endoplasmic reticulum resident proteome: Secreted ER Calcium Modulated Protein (SERCaMP) assay (AID 1508628). Also: nearly all actives have a fitted effect of over 40% in size. Also: potency is read from the fitted curve at half-maximal effect. As to conditions: SERCaMP secreted luciferase ER calcium/proteostasis reporter; series mostly up to 76.3 µM. Summed up:
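SH-SY5Y cells stably expressing GLuc-SERCaMP, treated 16 h with compound (primary 1.53, 7.67, 38.3 uM; confirmation 11 concentrations, up to 76.6 uM), then 100 nM thapsigargin for 4 h. Secreted Gaussia luciferase in medium read by coelenterazine luminescence.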

Assay [11] is described as follows: NFAT Signaling Pathway (AID 444; active = well fitted curve in either direction with a large enough effect, not every such curve was filed as active;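 also: carbachol stimulus at about its EC50 of 1 µM final; % is scaled to controls: 0 for no effect and ±100 for the full control effect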). The conditions noted are these: Jurkat NFAT-bla M1, carbachol, beta-lactamase ratio, 5 h; at 7.69 µM (top of the series) unless noted. Summed up:
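Jurkat cells carrying an NFAT-driven β-lactamase reporter and co-transfected muscarinic M1 receptor were treated with compound plus carbachol (1 uM final, an EC50 level) for 5 h at 37 °C. CCF4 loading followed for 1 h at RT; 460/530 nm ratio gave %activity.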

Assay [12] in a line: Stat Signaling Pathway (AID 446; active = well fitted curve in either direction with a large enough effect, not every such curve was filed as active;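 also: ME-180 cervical cancer cells given 40 pM IL-6 alongside compound; SIE-controlled beta-lactamase reporter measured as 460/530 nm FRET emission ratio; % is scaled to controls: 0 for no effect and ±100 for the full control effect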). As to conditions: ME-180 (cervical carcinoma) SIE beta-lactamase reporter, IL-6 stimulated, 5 h; at 7.69 µM (top of the series) unless noted. Summed up:
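ME-180 SIE-bla cells; overnight plating; cpd + IL-6 40 pM, 5 h, 37 C; LiveBLAzer 2.5 h RT; 460/530 nm emission ratio. Normalized to 300 pM IL-6 and 125 nM JAK inhibitor controls.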

For assay [13], the target named is Mitogen-activated protein kinase 10 (Mus musculus) (UniProt Q61831). In words: JNK3 AlphaScreen Assay (AID 530; active = well fitted curve in either direction with a large enough effect, not every such curve was filed as active;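 also: kinase came from lysate of stimulated human HepG2 cells; signal reports phosphorylation of biotinylated GST-cJun 1-79 at Ser73 with 10 µM ATP; % is scaled to controls: 0 for no effect and ±100 for the full control effect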). The conditions noted are these: JNK3 lysate, c-Jun phosphorylation; series mostly up to 57.1 µM. Summed up: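 Inhibitors reduce antibody binding to phosphorylated biotin-cJun, lowering AlphaScreen luminescence. Lysates from HepG2 cells pre-activated by IL-1beta plus TNF-alpha supplied JNK3; compounds were titrated.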
(In general: Alpha assays give light when donor and acceptor beads are brought close together.)

A short description of assay [14]: qHTS Assay for Lipid Storage Modulators (AID 1519; calls by dose curve). The conditions noted are these: Drosophila S3 cells, BODIPY lipid droplet/cell ratio, laser cytometry, cells loaded with oleic acid. An outline of the steps:
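Cells seeded at 5,000 per well were treated with compounds over a concentration series and loaded with oleic acid (400 uM, as added). Lipid droplet fluorescence (488 nm excitation, 500-530 nm channel) was read by laser-scanning cytometry and normalized to 20 uM Triacsin C.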

A short description of assay [15]: Cell Viability qHTS for small molecule stabilizers of the endoplasmic reticulum resident proteome (AID 1508629). The conditions noted are these: cell viability counter-screen, 100 nM thapsigargin for final 4 h.
Assay [16] addresses Cytochrome P450 1A2 (Homo sapiens) (UniProt P05177). Briefly: p450-cyp1a2 (AID 410; calls by dose curve; also: potency is read from the fitted curve at half-maximal effect). As to conditions: recombinant CYP1A2, luciferin-ME demethylation, luminescence; series mostly up to 57 µM. An outline of the steps: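 Luminescent readout of luciferin formed from Luciferin-ME by human CYP1A2; data normalized against complete inhibition by 57 uM furafylline. Enzyme 20nM, substrate 100uM at Km, 100mM KPO4 buffer, 60 min reaction at room temperature.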

In assay [17] the target is Cytochrome P450 2C9 (Homo sapiens) (UniProt P11712). In words: qHTS Assay for Inhibitors and Substrates of Cytochrome P450 2C9 (AID 883). Also: potency is read from the fitted curve at half-maximal effect; nearly all actives have a fitted effect of over 60% in size. As to conditions: recombinant CYP2C9, luciferin-H luminescence, 60 min; series mostly up to 57.1 µM. Summed up: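 Human CYP2C9 (10nM) hydroxylated Luciferin-H (100uM, at its KM) to luciferin in 25mM KPO4. Compound was preincubated 10 min at 37C, then NADPH regeneration started a 60 min reaction at 37C. Luminescence was read after detection reagent, normalized to 57uM sulphaphenazole.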
Cytochrome P450 2C9 (Homo sapiens), sequence (P11712 whole entry, looked up): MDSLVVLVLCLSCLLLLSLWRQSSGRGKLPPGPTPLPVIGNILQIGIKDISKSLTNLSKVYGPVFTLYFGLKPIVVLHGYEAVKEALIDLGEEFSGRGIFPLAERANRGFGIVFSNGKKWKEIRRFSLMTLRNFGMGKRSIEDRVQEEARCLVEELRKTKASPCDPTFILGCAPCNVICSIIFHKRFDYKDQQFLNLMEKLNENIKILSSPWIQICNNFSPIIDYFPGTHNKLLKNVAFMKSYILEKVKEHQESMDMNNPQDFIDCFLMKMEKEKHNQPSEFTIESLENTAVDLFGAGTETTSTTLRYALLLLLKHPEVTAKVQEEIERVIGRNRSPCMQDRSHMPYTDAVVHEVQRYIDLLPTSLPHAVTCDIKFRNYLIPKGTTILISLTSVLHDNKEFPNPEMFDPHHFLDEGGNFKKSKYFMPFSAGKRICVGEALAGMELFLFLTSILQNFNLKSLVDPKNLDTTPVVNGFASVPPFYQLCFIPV

The target in assay [18] is Cytochrome P450 3A4 (Homo sapiens) (UniProt P08684). In words: qHTS Assay for Inhibitors and Substrates of Cytochrome P450 3A4 (AID 884). Also: potency is read from the fitted curve at half-maximal effect; nearly all actives have a fitted effect of over 50% in size. The conditions noted are these: recombinant CYP3A4, Luciferin-PPXE luminescence; series mostly up to 57.1 µM. Summed up:
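20 nM human CYP3A4 with 25 uM Luciferin-PPXE (at KM) in 200 mM KPO4, preincubated 10 min with compound; NADPH regeneration started a 60 min RT reaction. Luciferin detected by luminescence, normalized to 57 uM ketoconazole as full inhibition.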

Assay [19] has the same target. Briefly: qHTS Assay for Activators of Cytochrome P450 3A4 (AID 885). Also: nearly all actives have a fitted effect of over 65% in size. As to conditions: recombinant CYP3A4, Luciferin-PPXE luminescence, 60 min; series mostly up to 57.1 µM. An outline of the steps: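 20nM CYP3A4 + 25uM Luciferin-PPXE (=KM), 200mM KPO4; cpd 10 min RT; NADPH regen, 60 min RT; stop w/ detection buffer, 20 min; luminescence. Normalized to 57 uM ketoconazole.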

For assay [20], the target named is Dual specificity protein kinase CLK4 (Homo sapiens) (UniProt Q9HAZ1). Briefly: qHTS Assay for Inhibitors of CDC-like Kinase 4 (ADP-Glo Assay) (AID 1771). Also: % is scaled to controls: 0 for no effect and ±100 for the full control effect; nearly all actives have a fitted effect of over 70% in size. As to conditions: recombinant CLK4, ADP-Glo luminescence; series mostly up to 80 µM. Summed up:
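Luminescence from ADP-Glo reports ADP produced by 25 nM Clk4 acting on 100 uM RS repeat peptide with 1 uM ATP over 1 hr at room temperature; residual ATP is depleted before ADP is converted to ATP for detection.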

A short description of assay [21]: Primary qHTS for small molecule stabilizers of the endoplasmic reticulum resident proteome: Secreted ER Calcium Modulated Protein (SERCaMP) assay (AID 1508630). Also: potency is read from the fitted curve at half-maximal effect. As to conditions: SH-SY5Y GLuc-SERCaMP (Gaussia luciferase released on ER calcium loss) secretion, thapsigargin, luminescence; series mostly up to 38.4 µM. An outline of the steps:
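GLuc-SERCaMP-expressing SH-SY5Y cells, pretreated 16 h with compound, are challenged with thapsigargin to empty ER calcium stores; after 4 h, coelenterazine is added directly to the medium and luminescence is imaged.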

3',5'-cyclic-AMP phosphodiesterase 4B (Homo sapiens), sequence (Q07343 whole entry, looked up): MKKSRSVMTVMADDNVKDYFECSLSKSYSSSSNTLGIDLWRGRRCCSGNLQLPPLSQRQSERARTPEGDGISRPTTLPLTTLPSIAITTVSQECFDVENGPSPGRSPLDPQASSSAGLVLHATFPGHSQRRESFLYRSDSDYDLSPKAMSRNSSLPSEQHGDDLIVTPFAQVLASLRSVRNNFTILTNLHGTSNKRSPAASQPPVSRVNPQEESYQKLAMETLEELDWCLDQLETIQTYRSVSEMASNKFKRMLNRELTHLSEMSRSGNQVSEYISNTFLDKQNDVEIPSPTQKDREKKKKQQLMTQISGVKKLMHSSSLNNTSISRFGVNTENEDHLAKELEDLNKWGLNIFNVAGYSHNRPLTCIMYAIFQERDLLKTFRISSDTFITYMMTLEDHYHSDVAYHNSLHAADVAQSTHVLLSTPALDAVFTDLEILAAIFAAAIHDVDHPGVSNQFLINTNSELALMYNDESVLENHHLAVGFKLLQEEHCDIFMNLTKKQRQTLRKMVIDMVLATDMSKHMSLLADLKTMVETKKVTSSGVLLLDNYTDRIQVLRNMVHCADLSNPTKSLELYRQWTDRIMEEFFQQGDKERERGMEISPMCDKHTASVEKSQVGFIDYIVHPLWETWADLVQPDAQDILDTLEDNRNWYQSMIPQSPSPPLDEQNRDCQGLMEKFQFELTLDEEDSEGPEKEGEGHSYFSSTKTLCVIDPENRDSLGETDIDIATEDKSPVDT
Lysosomal acid glucosylceramidase (Homo sapiens), sequence (P04062 whole entry, looked up): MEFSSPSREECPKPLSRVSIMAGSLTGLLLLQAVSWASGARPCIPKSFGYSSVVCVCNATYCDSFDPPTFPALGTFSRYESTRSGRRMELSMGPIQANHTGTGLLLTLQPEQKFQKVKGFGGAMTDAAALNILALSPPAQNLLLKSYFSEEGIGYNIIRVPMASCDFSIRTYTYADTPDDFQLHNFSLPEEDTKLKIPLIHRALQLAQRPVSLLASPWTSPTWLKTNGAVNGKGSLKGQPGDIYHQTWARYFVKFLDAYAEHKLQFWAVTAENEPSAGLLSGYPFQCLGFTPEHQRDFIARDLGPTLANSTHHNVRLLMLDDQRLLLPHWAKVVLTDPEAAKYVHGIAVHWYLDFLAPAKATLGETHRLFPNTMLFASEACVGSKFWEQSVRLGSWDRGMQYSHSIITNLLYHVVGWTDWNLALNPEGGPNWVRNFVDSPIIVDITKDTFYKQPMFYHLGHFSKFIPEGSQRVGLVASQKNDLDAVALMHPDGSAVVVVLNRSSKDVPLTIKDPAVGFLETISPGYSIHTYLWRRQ
Ubiquitin carboxyl-terminal hydrolase 1 (Homo sapiens), sequence (O94782 whole entry, looked up): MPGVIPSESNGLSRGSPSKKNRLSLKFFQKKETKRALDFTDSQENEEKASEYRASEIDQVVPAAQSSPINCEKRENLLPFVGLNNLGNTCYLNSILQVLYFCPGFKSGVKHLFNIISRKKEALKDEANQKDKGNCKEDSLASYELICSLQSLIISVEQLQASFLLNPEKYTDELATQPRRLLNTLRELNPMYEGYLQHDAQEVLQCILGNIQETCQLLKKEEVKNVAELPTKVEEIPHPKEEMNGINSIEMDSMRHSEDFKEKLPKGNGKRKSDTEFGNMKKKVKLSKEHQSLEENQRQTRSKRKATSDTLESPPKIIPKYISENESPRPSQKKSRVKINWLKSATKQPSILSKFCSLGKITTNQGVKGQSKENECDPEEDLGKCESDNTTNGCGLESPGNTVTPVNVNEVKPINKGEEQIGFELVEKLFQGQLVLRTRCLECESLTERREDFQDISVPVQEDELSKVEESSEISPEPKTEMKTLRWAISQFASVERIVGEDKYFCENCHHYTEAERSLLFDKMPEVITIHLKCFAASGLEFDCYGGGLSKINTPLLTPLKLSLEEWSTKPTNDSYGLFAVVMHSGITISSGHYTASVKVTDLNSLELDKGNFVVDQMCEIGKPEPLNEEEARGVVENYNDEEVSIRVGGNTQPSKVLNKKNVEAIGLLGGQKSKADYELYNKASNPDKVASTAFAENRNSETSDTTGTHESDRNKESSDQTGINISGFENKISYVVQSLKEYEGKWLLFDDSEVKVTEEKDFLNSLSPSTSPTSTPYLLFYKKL
Dual specificity protein kinase CLK4 (Homo sapiens), sequence (Q9HAZ1 whole entry, looked up): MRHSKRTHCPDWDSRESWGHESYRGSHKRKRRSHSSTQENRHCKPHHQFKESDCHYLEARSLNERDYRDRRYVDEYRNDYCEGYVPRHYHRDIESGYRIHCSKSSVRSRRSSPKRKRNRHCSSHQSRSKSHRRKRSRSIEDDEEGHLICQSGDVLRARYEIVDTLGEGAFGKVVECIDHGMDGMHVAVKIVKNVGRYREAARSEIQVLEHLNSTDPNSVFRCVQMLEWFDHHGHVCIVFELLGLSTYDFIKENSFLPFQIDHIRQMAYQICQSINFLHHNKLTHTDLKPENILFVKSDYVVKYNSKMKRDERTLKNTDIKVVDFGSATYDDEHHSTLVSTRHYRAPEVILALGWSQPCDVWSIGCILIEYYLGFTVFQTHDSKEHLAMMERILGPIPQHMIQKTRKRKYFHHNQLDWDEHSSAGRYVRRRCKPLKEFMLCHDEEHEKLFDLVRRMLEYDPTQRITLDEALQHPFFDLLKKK
Cytochrome P450 3A4 (Homo sapiens), sequence (P08684 whole entry, looked up): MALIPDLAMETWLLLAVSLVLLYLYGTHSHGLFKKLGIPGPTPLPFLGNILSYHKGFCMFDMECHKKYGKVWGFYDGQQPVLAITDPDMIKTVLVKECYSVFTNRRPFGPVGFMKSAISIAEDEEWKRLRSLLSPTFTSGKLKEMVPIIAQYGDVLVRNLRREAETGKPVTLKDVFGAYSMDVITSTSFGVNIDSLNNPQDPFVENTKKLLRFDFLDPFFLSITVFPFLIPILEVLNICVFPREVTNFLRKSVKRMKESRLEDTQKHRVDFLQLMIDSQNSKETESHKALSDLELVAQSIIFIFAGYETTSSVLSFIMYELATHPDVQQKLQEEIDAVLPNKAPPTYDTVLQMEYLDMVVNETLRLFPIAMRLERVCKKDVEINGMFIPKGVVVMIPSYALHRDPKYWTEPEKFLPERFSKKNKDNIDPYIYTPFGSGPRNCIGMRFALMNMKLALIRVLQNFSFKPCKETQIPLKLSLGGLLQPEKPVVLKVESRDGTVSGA
Cytochrome P450 1A2 (Homo sapiens), sequence (P05177 whole entry, looked up): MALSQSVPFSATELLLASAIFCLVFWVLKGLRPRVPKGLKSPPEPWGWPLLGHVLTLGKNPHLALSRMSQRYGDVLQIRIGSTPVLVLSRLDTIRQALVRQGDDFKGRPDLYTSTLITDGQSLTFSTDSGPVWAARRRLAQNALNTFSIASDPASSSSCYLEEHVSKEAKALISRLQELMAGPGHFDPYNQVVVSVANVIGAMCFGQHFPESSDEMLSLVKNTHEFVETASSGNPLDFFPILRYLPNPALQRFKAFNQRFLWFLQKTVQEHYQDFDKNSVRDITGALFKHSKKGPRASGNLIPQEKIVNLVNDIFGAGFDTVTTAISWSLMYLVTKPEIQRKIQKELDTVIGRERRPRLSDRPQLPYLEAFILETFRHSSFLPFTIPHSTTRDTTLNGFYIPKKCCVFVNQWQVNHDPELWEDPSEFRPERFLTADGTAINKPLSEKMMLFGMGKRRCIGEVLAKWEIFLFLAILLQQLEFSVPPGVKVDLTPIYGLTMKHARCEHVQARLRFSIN

Turning to `O=c1c(-c2cccs2)nc2cnc(N3CCNCC3)nc2n1CCc1ccccc1`, the values for the Potency in assay [1], in [3] and in assay [4] were > 11.4 µM (inactive), > 9.22 µM (inactive) and > 46 µM (inactive), respectively. In addition, in [2], the activity change, negative = inhibition was 82.5% [activator] (active). Further, the Potency entry in assay [5], in assay [6], in assay [7], in assay [8], in assay [9] and in assay [10] was “inactive” in each case.
On to `O=c1c(-c2ccc(Cl)cc2)nc2cnc(Oc3ccccc3)nc2n1C1CC1`, for which the Potency in assay [1] was > 11.4 µM (inactive); in assay [3], > 9.22 µM (inactive); in assay [4] it was > 46 µM (inactive); in assay [10] it was 35.5 µM (active). In addition, the activity change, negative = inhibition in assay [2] was -21% (inactive); in assay [11], -2.33% (inactive). Besides, in [12], the activity, negative = inhibition was -4.95% (inactive). In addition, in assay [13], the molecule was called inactive. Also, the Potency entry in [5] and in assay [9] was “inactive” each time.
Take `COc1ccc(Oc2ncc3nc(-c4cccs4)c(=O)n(CCC#N)c3n2)cc1`: the values for the Potency in assay [1], in [3] and in assay [4] were > 11.4 µM (inactive), > 9.22 µM (inactive) and > 46 µM (inactive), respectively. The activity change, negative = inhibition in assay [2] is -1.5% (inactive); in assay [11], -5.68% (inactive); in assay [14] (at 57.5 µM (top of the series)) it was 2.6% (inactive). The activity, negative = inhibition in assay [12] was -11.5% (inactive). The outcome in assay [13] was inactive. In addition, the Potency entry in [5], in assay [6], in [7], in [8] and in [9] was “inactive” each time. Further, the max response in assay [14] (measured here: cell count channel max response) was 10.8%; in [14] (measured here: lipid channel max response), 10.8%; in [15], 18.3% (inactive).
For the molecule `COc1ccc(CNc2ncnc3ccc(-c4ccccc4OC)cc23)c(OC)c1`, the Potency in [1] was > 11.4 µM (inactive); in assay [16] it was 3.16 µM (active); in [3] it was > 46 µM (inactive); in assay [4], > 46 µM (inactive); in assay [17], 0.398 µM (active); in assay [18], 2 µM (active). In assay [10], the Potency was 22.4 µM (active). Moreover, the activity change, negative = inhibition in assay [2] was -4.21% (inactive); in assay [11] it was -17.9% (inactive). In assay [12], the activity, negative = inhibition is -2.99% (inactive). Further, the molecule was classed as inactive in assay [13]. Further, the Potency result in [19], in [8] and in [9] was “inactive” in each case.
In the case of `CN(C)c1nccc(N(Cc2ccccc2)Cc2ccccc2)c1C#N`, in [9], the Potency result is “inactive”. Besides, in assay [15], the max response is -2.77% (inactive).
`COc1ccc(Oc2ncc3nc(CCc4ccccc4)c(=O)n(C[C@H]4CCCO4)c3n2)cc1`: the activity change, negative = inhibition in assay [2] is -25.6% (inactive); in [11], -6.61% (inactive). Besides, the activity, negative = inhibition in assay [12] was -17.3% (inactive). Besides, the Potency in [3] was > 9.22 µM (inactive); in assay [4], > 46 µM (inactive); in assay [21], 35.5 µM (active). Moreover, the result in assay [13] was inactive. Besides, the Potency entry in assay [6], in assay [20], in assay [8] and in assay [9] was “inactive” throughout. In addition, the max response in assay [15] is 6.27% (inactive).
